From PubChem BioAssay AID1159580 (chemical genetic matrix, 2015)
Values joined by “and” are separate entries in the source; they are usually repeats but may differ in a detail not shown here. Equal values may be shown once. Hit rate of the full screen: of about 5,500 compounds, about 2,000 (36%) were called active. Not shown: some 18% with an inconclusive outcome. No stated cut-off is given here; in the data, active means normalized growth mostly below about 0.91 (no sharp cut-off); inconclusive means no clear call, values can overlap the other calls; inactive means mostly above about 0.92. The list shows a part of the results.

Test: chemical genetic growth profiling, strain panel (AID 1159580);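 further: tested at 20 µM; growth read once vehicle control cultures reached saturation at 30 °C; 1 = growth at the plate median or of vehicle wells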
Details: S. cerevisiae deletion strains, growth OD

Measured: normalized growth

C#C[C@]1(O)CCC2C3CCC4=Cc5oncc5C[C@]4(C)C3CC[C@@]21C (stereo partly specified)
active: locus YBR229C, strain ROT2, stronger effect = lower value 0.898 | locus YDL074C, strain BRE1, stronger effect = lower value 0.725 | locus YDR101C, strain arx1, stronger effect = lower value 0.887 | locus YDR159W, strain sac3, stronger effect = lower value 0.839 | locus YDR318W, strain mcm21, stronger effect = lower value 0.891 | locus YDR392W, strain spt3, stronger effect = lower value 0.542 | locus YDR502C, strain sam2, stronger effect = lower value 0.887 | locus YER155C, strain BEM2 (second series), stronger effect = lower value 0.828 | locus YER155C, strain BEM2, stronger effect = lower value 0.903 | locus YGL086W, strain mad1, stronger effect = lower value 0.85 | locus YHR079C, strain IRE1 (second series), stronger effect = lower value 0.924 | locus YHR129C, strain ARP1, stronger effect = lower value 0.889 | locus YHR200W, strain rpn10, stronger effect = lower value 0.912 | locus YIL066C, strain RNR3, stronger effect = lower value 0.785 | locus YIL125W, strain kgd1, stronger effect = lower value 0.917 | locus YIR030C, strain dcg1, stronger effect = lower value 0.927 | locus YJL129C, strain trk1, stronger effect = lower value 0.83 | locus YJL166W, strain qcr8, stronger effect = lower value 0.899
0.729 (active) and 0.973 (inactive): locus YJL095W, strain BCK1, stronger effect = lower value
0.825 (active) and 0.957 (inactive): locus YHR030C, strain SLT2, stronger effect = lower value
inactive: locus YAL021C, strain ccr4, stronger effect = lower value 1.05 | locus YAL026C, strain drs2, stronger effect = lower value 0.977 | locus YAL030W, strain snc1, stronger effect = lower value 0.94 | locus YBL061C, strain skt5, stronger effect = lower value 0.941 | locus YBR009C, strain hhf1, stronger effect = lower value 0.918 | locus YBR021W, strain FUR4, stronger effect = lower value 1.01 | locus YBR023C, strain chs3, stronger effect = lower value 0.958 | locus YBR171W, strain sec66, stronger effect = lower value 0.937 | locus YBR231C, strain swc5, stronger effect = lower value 0.966 | locus YBR279W, strain paf1, stronger effect = lower value 0.969 | locus YCL011C, strain gbp2, stronger effect = lower value 0.97 | locus YCL016C, strain dcc1, stronger effect = lower value 0.996 | locus YCL029C, strain bik1, stronger effect = lower value 0.919 | locus YCL061C, strain MRC1, stronger effect = lower value 0.943 | locus YCL069W, strain vba3, stronger effect = lower value 0.956 | locus YCR088W, strain abp1, stronger effect = lower value 0.943 | locus YDL005C, strain med2, stronger effect = lower value 0.954 | locus YDL035C, strain GPR1, stronger effect = lower value 0.94 | locus YDL040C, strain nat1, stronger effect = lower value 0.958 | locus YDL101C, strain DUN1, stronger effect = lower value 0.906 | locus YDL185W, strain tfp1, stronger effect = lower value 0.932 | locus YDL192W, strain arf1, stronger effect = lower value 0.933 | locus YDR001C, strain nth1, stronger effect = lower value 0.961 | locus YDR069C, strain doa4, stronger effect = lower value 0.96 | locus YDR137W, strain rgp1, stronger effect = lower value 0.859 | locus YDR150W, strain NUM1, stronger effect = lower value 0.929 | locus YDR162C, strain NBP2, stronger effect = lower value 0.866 | locus YDR195W, strain ref2 0.978 | locus YDR297W, strain sur2, stronger effect = lower value 0.937 | locus YDR334W, strain swr1, stronger effect = lower value 0.965 | locus YDR335W, strain msn5, stronger effect = lower value 0.95 | locus YDR388W, stronger effect = lower value 0.957 | locus YEL003W, strain gim4, stronger effect = lower value 0.932 | locus YEL037C, strain rad23, stronger effect = lower value 0.971 | locus YEL061C, strain CIN8 (second series), stronger effect = lower value 0.958 | locus YEL061C, strain CIN8, stronger effect = lower value 0.93 | locus YER015W, strain faa2, stronger effect = lower value 0.961 | locus YER016W, strain bim1, stronger effect = lower value 0.969 | locus YER110C, stronger effect = lower value 0.933 | locus YER111C, strain swi4, stronger effect = lower value 0.978 | locus YER167W, strain BCK2, stronger effect = lower value 0.939 | locus YFR010W, strain ubp6, stronger effect = lower value 0.927 | locus YGL078C, strain dbp3, stronger effect = lower value 0.962 | locus YGL167C, strain pmr1, stronger effect = lower value 0.942 | locus YGL173C, strain kem1, stronger effect = lower value 0.929 | locus YGL227W, strain vid30, stronger effect = lower value 0.958 | locus YGL240W, strain doc1, stronger effect = lower value 0.94 | locus YGL248W, strain PDE1, stronger effect = lower value 0.892 | locus YGL253W, strain hxk2, stronger effect = lower value 0.946 | locus YGR135W, strain pre9, stronger effect = lower value 0.999 | locus YGR252W, strain gcn5, stronger effect = lower value 0.99 | locus YHR013C, strain ard1, stronger effect = lower value 1.01 | locus YHR027C, strain rpn1, stronger effect = lower value 0.979 | locus YHR079C, strain IRE1, stronger effect = lower value 0.964 | locus YHR094C, strain hxt1, stronger effect = lower value 0.939 | locus YHR142W, strain chs7, stronger effect = lower value 0.888 | locus YIL073C, strain SPO22, stronger effect = lower value 0.871 | locus YJL092W, strain hpr5, stronger effect = lower value 0.934 | locus YJL095W, strain BCK1 (second series), stronger effect = lower value 0.976 | locus YJL115W, strain asf1, stronger effect = lower value 0.952 | locus YJL134W, strain LCB3, stronger effect = lower value 0.944 | locus YJL154C, strain vps35, stronger effect = lower value 0.961 | locus YJL164C, strain tpk1, stronger effect = lower value 0.973 | locus YJL168C, strain set2, stronger effect = lower value 0.941 | locus YJL187C, strain SWE1 (second series), stronger effect = lower value 0.904 | locus YJR043C, strain POL32, stronger effect = lower value 0.93
